The record followed here is article doi:10.1101/2024.03.05.583629.

One test concerns the target pT7_6His-AlfaTag-HOXD13 (human, UniProt P35453 263-343). Nature of the test: PADIT-seq. The following applies: dsDNA, one strand shown.
In a further test the target is pT7_6His-AlfaTag-ZIF268 (human, UniProt P18146 335-423). Nature of the test: PADIT-seq. The note with it: dsDNA, one strand shown.

Chain of pT7_6His-AlfaTag-HOXD13 (P35453 263-343): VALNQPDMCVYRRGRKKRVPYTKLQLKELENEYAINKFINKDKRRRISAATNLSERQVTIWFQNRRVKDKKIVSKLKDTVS

On to “CTCGAGGATATCAAGATCTGGCCTCGGCATCTTAAAAGGAACCTCTAGCTAGCCGACTCACTATAGGGATAATCGCCCTGAGCAAAGACC”, for which the figures for the binding signal in the test with pT7_6His-AlfaTag-HOXD13 and with pT7_6His-AlfaTag-ZIF268 were 1.62 ± 0.0869 log2FC and 0.00209 ± 0.0901 log2FC, respectively. The matching figures for “CTCGAGGATATCAAGATCTGGCCTCGGCGCGTGGACAGGAACCTCTAGCTAGCCGACTCACTATAGGGATAATCGCCCTGAGCAAAGACC”: -1.05 ± 0.134 log2FC and 0.15 ± 0.106 log2FC. The matching figures for “CTCGAGGATATCAAGATCTGGCCTCGGCAGCCCACGCGGAACCTCTAGCTAGCCGACTCACTATAGGGATAATCGCCCTGAGCAAAGACC”: -0.926 ± 0.109 log2FC and 0.806 ± 0.0795 log2FC. The matching figures for “CTCGAGGATATCAAGATCTGGCCTCGGCATTTTACTCGGAACCTCTAGCTAGCCGACTCACTATAGGGATAATCGCCCTGAGCAAAGACC”: 0.755 ± 0.0905 log2FC and 0.0783 ± 0.0882 log2FC.

For “CTCGAGGATATCAAGATCTGGCCTCGGCATTTTACTTGGAACCTCTAGCTAGCCGACTCACTATAGGGATAATCGCCCTGAGCAAAGACC”, the figures for the binding signal in the test with pT7_6His-AlfaTag-HOXD13 and in the test with pT7_6His-AlfaTag-ZIF268 were 1.23 ± 0.0944 log2FC and 0.0654 ± 0.0956 log2FC, respectively.

For the sequence “CTCGAGGATATCAAGATCTGGCCTCGGCACAGTAAAAGGAACCTCTAGCTAGCCGACTCACTATAGGGATAATCGCCCTGAGCAAAGACC”, the binding signal amounted to 1.94 ± 0.076 log2FC with pT7_6His-AlfaTag-HOXD13 and 0.04 ± 0.0816 log2FC with pT7_6His-AlfaTag-ZIF268. Consider “CTCGAGGATATCAAGATCTGGCCTCGGCCGCCCAATGGGAACCTCTAGCTAGCCGACTCACTATAGGGATAATCGCCCTGAGCAAAGACC”, for which the binding signal is -0.785 ± 0.113 log2FC with pT7_6His-AlfaTag-HOXD13 and 0.0226 ± 0.0907 log2FC with pT7_6His-AlfaTag-ZIF268. With “CTCGAGGATATCAAGATCTGGCCTCGGCTATTGGGCGGGAACCTCTAGCTAGCCGACTCACTATAGGGATAATCGCCCTGAGCAAAGACC”, the results for the binding signal with pT7_6His-AlfaTag-HOXD13 and with pT7_6His-AlfaTag-ZIF268 were -0.163 ± 0.106 log2FC and 0.205 ± 0.0951 log2FC, respectively. The matching figures for “CTCGAGGATATCAAGATCTGGCCTCGGCCTTTTAGTGGGAACCTCTAGCTAGCCGACTCACTATAGGGATAATCGCCCTGAGCAAAGACC”: 1.46 ± 0.0766 log2FC and 0.00894 ± 0.0794 log2FC. The matching figures for “CTCGAGGATATCAAGATCTGGCCTCGGCCGCTTTCGCGGAACCTCTAGCTAGCCGACTCACTATAGGGATAATCGCCCTGAGCAAAGACC”: -1.06 ± 0.128 log2FC and 0.0116 ± 0.104 log2FC. The matching figures for “CTCGAGGATATCAAGATCTGGCCTCGGCTCGGTAAAAGGAACCTCTAGCTAGCCGACTCACTATAGGGATAATCGCCCTGAGCAAAGACC”: 0.426 ± 0.0878 log2FC and 0.074 ± 0.0831 log2FC.

With “CTCGAGGATATCAAGATCTGGCCTCGGCATTTTATCTGGAACCTCTAGCTAGCCGACTCACTATAGGGATAATCGCCCTGAGCAAAGACC”, the binding signal in the test with pT7_6His-AlfaTag-HOXD13 was 0.909 ± 0.103 log2FC; in the test with pT7_6His-AlfaTag-ZIF268, 0.0226 ± 0.102 log2FC. The matching figures for “CTCGAGGATATCAAGATCTGGCCTCGGCACTATAAAAGGAACCTCTAGCTAGCCGACTCACTATAGGGATAATCGCCCTGAGCAAAGACC”: 2.93 ± 0.0918 log2FC and 0.0278 ± 0.1 log2FC. For “CTCGAGGATATCAAGATCTGGCCTCGGCGCGGATGCGGGAACCTCTAGCTAGCCGACTCACTATAGGGATAATCGCCCTGAGCAAAGACC” the same measures were 0.465 ± 0.106 log2FC and 0.109 ± 0.102 log2FC. The matching figures for “CTCGAGGATATCAAGATCTGGCCTCGGCGCGTGGTACGGAACCTCTAGCTAGCCGACTCACTATAGGGATAATCGCCCTGAGCAAAGACC”: -0.921 ± 0.116 log2FC and 0.427 ± 0.0903 log2FC. As to “CTCGAGGATATCAAGATCTGGCCTCGGCGTTTTAACGGGAACCTCTAGCTAGCCGACTCACTATAGGGATAATCGCCCTGAGCAAAGACC”, the binding signal with pT7_6His-AlfaTag-HOXD13 was found to be 1.81 ± 0.0879 log2FC; with pT7_6His-AlfaTag-ZIF268 it was 0.0881 ± 0.0918 log2FC. For the sequence “CTCGAGGATATCAAGATCTGGCCTCGGCTGCCCACGCGGAACCTCTAGCTAGCCGACTCACTATAGGGATAATCGCCCTGAGCAAAGACC”, the binding signal in the test with pT7_6His-AlfaTag-ZIF268 came out at 0.958 ± 0.086 log2FC. “CTCGAGGATATCAAGATCTGGCCTCGGCGAATGGGCGGGAACCTCTAGCTAGCCGACTCACTATAGGGATAATCGCCCTGAGCAAAGACC”: the binding signal is -0.762 ± 0.106 log2FC with pT7_6His-AlfaTag-HOXD13 and 0.0552 ± 0.0878 log2FC with pT7_6His-AlfaTag-ZIF268. Consider “CTCGAGGATATCAAGATCTGGCCTCGGCTCATGGGCGGGAACCTCTAGCTAGCCGACTCACTATAGGGATAATCGCCCTGAGCAAAGACC”, for which the results for the binding signal with pT7_6His-AlfaTag-HOXD13 and with pT7_6His-AlfaTag-ZIF268 were -1.04 ± 0.124 log2FC and 0.0784 ± 0.105 log2FC, respectively. For “CTCGAGGATATCAAGATCTGGCCTCGGCCGCCCACTAGGAACCTCTAGCTAGCCGACTCACTATAGGGATAATCGCCCTGAGCAAAGACC” the same measures were -0.944 ± 0.114 log2FC and 0.246 ± 0.0891 log2FC. With “CTCGAGGATATCAAGATCTGGCCTCGGCTAGTGGGCGGGAACCTCTAGCTAGCCGACTCACTATAGGGATAATCGCCCTGAGCAAAGACC”, the binding signal with pT7_6His-AlfaTag-HOXD13 was -0.725 ± 0.112 log2FC; with pT7_6His-AlfaTag-ZIF268 it was 1.78 ± 0.084 log2FC. Consider “CTCGAGGATATCAAGATCTGGCCTCGGCCGCCTAAAAGGAACCTCTAGCTAGCCGACTCACTATAGGGATAATCGCCCTGAGCAAAGACC”, for which the binding signal is -0.524 ± 0.115 log2FC in the test with pT7_6His-AlfaTag-HOXD13 and 0.0248 ± 0.0968 log2FC with pT7_6His-AlfaTag-ZIF268.

As to “CTCGAGGATATCAAGATCTGGCCTCGGCCATCCACGCGGAACCTCTAGCTAGCCGACTCACTATAGGGATAATCGCCCTGAGCAAAGACC”, the binding signal in the test with pT7_6His-AlfaTag-HOXD13 is -1.04 ± 0.111 log2FC; in the test with pT7_6His-AlfaTag-ZIF268 it was 0.00839 ± 0.0869 log2FC.

In the test with pT7_6His-AlfaTag-ZIF268, “CTCGAGGATATCAAGATCTGGCCTCGGCCGCCCACATGGAACCTCTAGCTAGCCGACTCACTATAGGGATAATCGCCCTGAGCAAAGACC” gave a binding signal of 1.03 ± 0.0882 log2FC.

As to “CTCGAGGATATCAAGATCTGGCCTCGGCTCGTGGGCGGGAACCTCTAGCTAGCCGACTCACTATAGGGATAATCGCCCTGAGCAAAGACC”, the binding signal was -0.771 ± 0.106 log2FC with pT7_6His-AlfaTag-HOXD13 and 2.74 ± 0.0778 log2FC in the test with pT7_6His-AlfaTag-ZIF268.

For the sequence “CTCGAGGATATCAAGATCTGGCCTCGGCCGCCCAGGAGGAACCTCTAGCTAGCCGACTCACTATAGGGATAATCGCCCTGAGCAAAGACC”, the binding signal in the test with pT7_6His-AlfaTag-HOXD13 was -1.1 ± 0.149 log2FC; in the test with pT7_6His-AlfaTag-ZIF268, 0.0116 ± 0.118 log2FC. As to “CTCGAGGATATCAAGATCTGGCCTCGGCATTTTACGTGGAACCTCTAGCTAGCCGACTCACTATAGGGATAATCGCCCTGAGCAAAGACC”, the binding signal was 2.63 ± 0.0745 log2FC with pT7_6His-AlfaTag-HOXD13 and 0.139 ± 0.0815 log2FC with pT7_6His-AlfaTag-ZIF268.
